Measurements reported in PubChem BioAssay AID2108 (National Center for Advancing Translational Sciences (NCATS), 2009).
Inconclusive results are not listed. Active and inactive are the calls of the source. The call rests on the fitted dose curve; in most records, active means well fitted curve in the direction sought with a large enough effect; inconclusive means small, poorly fitted or top-dose-only effect, or effect the other way, or another doubt; inactive means no such curve, though single readings can be large or run the other way.

Molecular target: Alpha-galactosidase A (Homo sapiens) (UniProt P06280)
Sequence (P06280 32-429 limits assumed): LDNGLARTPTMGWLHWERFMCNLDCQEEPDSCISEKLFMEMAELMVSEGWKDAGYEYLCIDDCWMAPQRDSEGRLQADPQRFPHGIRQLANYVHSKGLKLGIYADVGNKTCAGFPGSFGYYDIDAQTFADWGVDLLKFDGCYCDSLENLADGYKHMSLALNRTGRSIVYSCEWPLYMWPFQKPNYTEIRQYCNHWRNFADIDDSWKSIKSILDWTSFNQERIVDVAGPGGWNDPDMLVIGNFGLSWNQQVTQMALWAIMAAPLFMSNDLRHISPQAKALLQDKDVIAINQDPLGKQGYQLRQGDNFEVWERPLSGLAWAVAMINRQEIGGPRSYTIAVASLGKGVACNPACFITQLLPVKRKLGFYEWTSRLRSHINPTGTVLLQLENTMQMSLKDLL
Assay: Confirmation of Inhibitors of Human alpha-Galactosidase Using Spleen Homogenate
Details: alpha-galactosidase enzyme activity; series mostly up to 56.2 µM
Procedure, shortened: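 AC50 values come from Hill-equation fits of normalised 4-methylumbelliferone fluorescence (365/440 nm, read after NaOH/glycine stop). Enzyme source: spleen homogenate; substrate 1 mM final; pH 5.0 citrate buffer; 40 min at 37C; compound titration 0.5 nM–58 uM.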

outcome, inactive:
CC1(C)CC(=O)c2cc(C(=O)NCc3ccco3)c(=O)n(-c3ccc(Cl)cc3)c2C1, O=S(=O)(c1ccccc1)N1CCN(Cc2ccccc2)CC1, COc1cc(C2C(C(=O)c3ccco3)=C(O)C(=O)N2CC2CCCO2)ccc1O (configuration not stated), O=C(O)C[C@@H]1C(=O)O[C@@H]2C(COC(=O)c3cc(O)c(O)c(O)c3)O[C@@H](OC(=O)c3cc(O)c(O)c(O)c3)[C@@H](OC(=O)c3cc(O)c(O)c4c3[C@H]1[C@H](O)C(=O)O4)[C@H]2OC(=O)c1cc(O)c(O)c(O)c1 (some centres not stated), CCOc1c(Br)cc(CNc2ccc(N3CCN(C(C)=O)CC3)cc2)cc1OC, O=C(NC1=NCCS1)C1Cc2ccccc2CN1C(=O)c1ccccc1 (configuration not stated), Cc1nc(-n2nnc(CO)c2CO)nc2c1CCC2, Nc1c(NCCN2CCCCC2)c2ccccc2oc1=O, CC1OC(OC2C(CO)OC(OC3C(CO)OC(O)C(O)C3O)C(O)C2O)C(O)C(O)C1NC1C=C(CO)C(O)C(O)C1O (configuration not stated), Cc1oc2c(O)c(O)ccc2c(=O)c1-c1cnn(-c2ccccc2)c1, O=C1CC(N2CCN(c3cccc(C(F)(F)F)c3)CC2)C(=O)N1c1ccc(F)cc1 (configuration not stated), CC1CC(C)CN(CC(=O)N2c3ccccc3CCc3ccccc32)C1 (configuration not stated), COC(=O)c1cc(OC)c(OC)cc1NC(=O)CCCCCN1C(=O)CCC1=O, O=c1oc2ccc3ccccc3c2cc1-c1nc(CCCBr)cs1, O=C(O)Cc1sc(-c2cc3ccccc3oc2=O)nc1-c1ccc(-c2ccccc2)cc1, CCOC(=O)c1ccc(NC(=O)c2ccccc2)cc1, O=S(=O)(c1ccccc1Cl)N1CCOCC1, CC(=O)c1ccc(S(=O)(=O)N2CCOCC2)cc1, CC/C(=N\NC(=O)c1c(C)nc2ccccn12)c1ccc(Cl)cc1, COc1cc(CNc2ccc(N3CCOCC3)cc2)cc(Br)c1OC, O=S(=O)(c1ccccc1Br)N1CCOCC1, CC(=O)NNc1nc2ccccc2s1, COCCNc1c(-c2ccc(O)cc2)nc2ccc(Cl)cn12, O=c1[nH]c2ccccc2nc1/C=C/c1ccc2c(c1)OCO2, COc1ccc2cc(C#N)c(=O)oc2c1, Cc1c(C(=O)NCc2ccccc2F)oc2ccccc12, COc1ccc(S(=O)(=O)N2CCN(C(=O)COc3ccc4c(C)cc(=O)oc4c3)CC2)cc1, O=C(COc1ccc2ccccc2c1)N1CCN(C(=O)c2ccco2)CC1, O=C(CSc1ccccc1)Nc1nnc(/C=C/c2ccccc2)s1, CN(C)CC/C=C1/c2ccccc2Sc2c(O)cc(Cl)cc21, Cc1[nH]nc2c1C(c1ccc(OC(=O)c3ccco3)cc1)C(C#N)=C(N)O2 (configuration not stated), N#Cc1c(-c2ccccc2)nc(SCc2nc(N)nc(N3CCCCC3)n2)[nH]c1=O, CC(C)c1nc2cc(C(=O)N3CCNC(=O)C3c3cccc(F)c3)ccc2o1 (configuration not stated), C(=C\c1ccc2ccccc2n1)/c1ccc2c(c1)OCO2, Cc1sc(-c2cc3cc(Br)ccc3oc2=O)nc1-c1ccccc1, Cc1cnc(C(=O)Nc2cc(S(=O)(=O)N3CCOCC3)ccc2N2CCN(C)CC2)cn1, CC(C)(C)OC(=O)NCCCC[C@H](NC(=O)c1[nH]cnc1C(=O)Nc1ccc(CNC(=O)OC(C)(C)C)cc1)C(=O)OC(C)(C)C
